Hits are enriched below; roughly 5.6% of the tested compounds scored in any of these assays.
Cardio protect: myocardial damage modulation in H9c2 cells; H9c2 cardiomyocytes, H2O2 injury protection, ATPLite, 2 h; protection from H2O2 cell death, % at 20 µM; 360,000 compounds, 0.63% hits;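 active = compounds giving at least 50% protection of heart cells from peroxide-induced death in the single-dose screen, raw or plate-pattern-corrected value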;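 also: 0% = DMSO wells with peroxide and 100% = DMSO wells without peroxide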
PfG6PD inh: PfG6PD (Plasmodium falciparum) enzyme inhibition | 350,000 compounds, 0.78% hits | inhibition, % at 20 µM | AID 504690 | PfGluPho enzyme, NADPH resazurin-diaphorase fluorescence;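 active = inhibition reaching at least a set limit at 20 µM in the primary screen, cut at about 59% in these data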;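 also: 0% = DMSO wells with substrate and 100% = DMSO wells lacking glucose-6-phosphate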
ALR inh: blocks human ALR sulfhydryl oxidase activity; P55789; purified ALR, DTT oxidation, H2O2 HRP-luminol luminescence; inhibition, % (no concentration beside the values); 290,000 compounds, 3.8% hits; AID 485317;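 active = mean replicate inhibition above about 79%, with every replicate also reaching it, limit read from the data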
PfM18AAP inh: PfM18AAP enzyme inhibition | recombinant PfM18AAP, H-Glu-NHMec fluorogenic cleavage | inhibition, % at 7.35 µM | 290,000 compounds, 1.2% hits;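 active = inhibition above the campaign mean inhibition over all tested compounds plus 3 SD, cut at about 28% in these data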;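 also: 0% = plate median of test compound wells and 100% = 2 mM ZnCl2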
PHOSPHO1 inh: inhibitors of human PHOSPHO1 phosphatase; recombinant PHOSPHO1, absorbance phosphatase assay; inhibition, % at 13.3 µM; Q8TCT1; 290,000 compounds, 1.1% hits; in the data active = inhibition above about 60%
Target sequence (Q8TCT1 whole entry, looked up): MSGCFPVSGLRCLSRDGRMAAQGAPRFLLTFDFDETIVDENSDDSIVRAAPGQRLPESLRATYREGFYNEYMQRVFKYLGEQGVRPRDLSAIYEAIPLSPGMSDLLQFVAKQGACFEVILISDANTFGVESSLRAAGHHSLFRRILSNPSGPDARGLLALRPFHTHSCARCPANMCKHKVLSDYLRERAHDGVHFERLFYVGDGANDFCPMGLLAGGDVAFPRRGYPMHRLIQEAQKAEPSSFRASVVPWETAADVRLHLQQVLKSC
Numbers without * were called inactive; u = inconclusive; x = no result given.

SMILES | Cardio protect | PfG6PD inh | ALR inh | PfM18AAP inh | PHOSPHO1 inh
S=c1[nH]ncn1NCc1ccc(Cl)cc1Cl | 5 | 18 | 89* | 26 | -67
CC(CNS(=O)(=O)c1ccc(Cl)cc1)n1cncn1 (stereo unspecified) | 1 | 3 | x | -4 | 39
CC1(C)CC(=O)C(C(c2ccncc2)C2C(=O)CC(C)(C)CC2=O)C(=O)C1 | 16 | -8 | x | -10 | 14
CCOc1ccc(NC(=S)NNC(=S)Nc2cccc(C(F)(F)F)c2)cc1 | -8 | 22 | -8 | 15 | 8
COc1ccc(C(=O)CSc2nnc(CNc3ccc(C)cc3C)n2Cc2ccco2)cc1 | 6 | 2 | x | 2 | 91*
Cc1nnc(NC(=O)C2CCN(S(=O)(=O)c3ccc(F)c(F)c3)CC2)o1 | 8 | -2 | -7 | x | x
COc1cc2ccnc(C=O)c2cc1OC | 56* | 9 | x | x | x
COc1nc(NCCc2ccc(OC)c(OC)c2)nc(Nc2ccccc2)n1 | 17 | -5 | 1 | -13 | 62*
COc1ccc(-n2nnnc2C(c2ccnc3ccccc23)N2CCN(C/C=C/c3ccccc3)CC2)cc1 (stereo unspecified) | 0 | x | x | x | x
COc1ccccc1C(=O)Nc1nc(-c2ccc3c(c2)OCCO3)cs1 | 64* | 31 | -1 | -1 | -21
Cc1nn(C)c(N)c1-c1ccccc1 | 2 | -12 | 1 | -3 | -20
CCOC(=O)c1c(C)[nH]c(C)c1S(=O)(=O)NCC1CCN(Cc2cccc(Cl)c2)CC1 | 0 | -1 | -9 | -8 | 33
Cc1oc(-c2cccs2)nc1CNC[C@H]1O[C@@H](n2cnc(C(N)=O)n2)[C@H](O)[C@@H]1O | 10 | 0 | x | x | x
Cc1c(O)ccc(-c2[nH]ncc2-c2nc3ccccc3s2)c1O | -9 | -15 | 89* | 11 | 11
CN(C)S(=O)(=O)c1cccc(NC(=S)N/N=C/C(c2ccccc2)c2ccccc2)c1 | 0 | 21 | 13 | 32* | -18
Cc1[nH]c2ccccc2c1N=Nc1c(C)n(C)n(-c2ccccc2)c1=O | -5 | 10 | 99* | 6 | 28
O=C1C(Cl)=C(N2CCOCC2)C(=O)N1c1ccc(Br)cc1 | 2 | -18 | 5 | 20 | -14
O=C(CNC(=O)c1ccccc1F)N/N=C/c1cc(Br)ccc1OC(=O)/C=C/c1ccco1 | 57* | 20 | 1 | 2 | 8
O=C1OC(Nc2ccc(F)cc2F)c2ccccc21 (stereo unspecified) | -2 | 0 | -2 | -1 | -5
COc1cc(-c2nc3ccccn3c2/N=C/c2cc(OC)c(O)cc2Cl)ccc1O | 8 | 14 | 94* | 14 | -25
CC1=Nn2c(nnc2-c2ccccc2Cl)SC1 | 1 | 6 | -9 | 2 | 74*
Cc1ccc(C2=NNC3(CCOC(C)(C)C3)S2)cc1 (stereo unspecified) | 4 | 4 | -4 | -8 | -21
Cc1ccc(S(=O)(=O)NN2C(=O)/C(=C/c3cccnc3)SC2=S)cc1 | -4 | -4 | 96* | 6 | 20
COC(=O)c1ccc(CNC(=O)C2CCC(=O)N(C3CCCCCC3)C2)cc1 (stereo unspecified) | -6 | -4 | -65 | -1 | 24
CC(=O)NNc1cccc(Cl)n1 | -2 | -2 | -2 | 0 | 8
SMILES | Cardio protect | PfG6PD inh | ALR inh | PfM18AAP inh | PHOSPHO1 inh
N=C1/C(=C\c2ccc(Br)o2)C(=O)N=C2SC(CC(=O)N3CCCCC3)=NN12 | 3 | -43 | 97* | 5 | 22
COC(=O)c1[nH]c2cc(OC)c(OC)cc2c1NC(=O)CN1CCN(Cc2ccccc2)CC1 | x | x | x | x | -2
CC(C(=O)N(C)C1CCS(=O)(=O)C1)N1C(=O)/C(=C/c2ccc(F)cc2)SC1=S (stereo unspecified) | -8 | 11 | -2 | 14 | 38
O=C(c1ccc(S(=O)(=O)c2ccc(F)cc2)c([N+](=O)[O-])c1)N1CCCCCC1 | -13 | 9 | 96* | -5 | 8
O=C(CP(=O)(c1ccccc1)c1ccccc1)N/N=C/c1cc(Br)cc(Br)c1O | 71* | -40 | -2 | 1 | -1
Cc1ccc(S(=O)(=O)NNC(=S)Nc2ccc(Cl)cc2)cc1 | -5 | -15 | u | -3 | 11
COc1ccc(CCNC(=O)CN2c3cccc4cccc(c34)S2(=O)=O)cc1OC | -1 | -15 | -34 | -3 | -6
CC(C)(C)c1cc(CCC(=O)NNC(=O)c2ccco2)cc(C(C)(C)C)c1O | -2 | -8 | x | 3 | 1
CCOC(=O)c1oc2ccccc2c1COC(=O)CNC(=O)c1ccc(C)cc1 | 5 | -10 | -1 | x | x

From PubChem BioAssay
